Assay outcomes as filed in PubChem.
VACV Venus inh: qHTS for Stage-Specific Inhibitors of Vaccinia Orthopoxvirus: Venus Reporter Primary qHTS | Vaccinia virus Venus reporter expression, fluorescence | Potency, µM (highest dose often 36.5 µM), without a hit: at the top dose activity change, negative = inhibition, most hits filed as inhibitors | 0.46% of 330,000 active; calls by dose curve; tested in A549 cells; also: potency is read from the fitted curve at half-maximal effect; nearly all actives have a fitted effect of over 30% in size
FMDV antiviral: High Throughput Screening for Foot and Mouth Disease Virus Antivirals; FMDV antiviral cell-based qHTS; Potency, µM (series often up to 57.9 µM), for the others: at the top dose activity change, negative = inhibition, hits mostly inhibitors; 1.2% of 410,000 active; calls by dose curve; tested in HEK293T cells; also: read-out not given here; potency is read from the fitted curve at half-maximal effect; nearly all actives have a fitted effect of over 45% in size
HCMV inh: qHTS Assay for inhibitors of the human cytomegalovirus (HCMV) | HFF cells, HCMV-luciferase reporter, 72 h; stronger effect = lower value | activity change, negative = inhibition, % at 57.5 µM | 4.5% of 410,000 active; in the data active = activity change below about -60%; inconclusive = no clear call, values can overlap the other calls; inactive = above about -39%
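After 16 h attachment at 37C, HFF cells received test compound and HCMV-luciferase (1 PFU/cell); reporter luminescence read 72 h later, data normalized against buffer-only and known inhibitor Salinomycin.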
VACV mCherry inh: qHTS for Stage-Specific Inhibitors of Vaccinia Orthopoxvirus: mCherry Reporter Primary qHTS | Vaccinia virus mCherry reporter infection, fluorescence | Potency, µM (series often up to 36.5 µM), for inactives: top-dose activity change, negative = inhibition, actives largely listed as inhibitors | 0.63% of 310,000 active | AID 720579, 2013; calls by dose curve; tested in A549 cells; also: potency is read from the fitted curve at half-maximal effect; nearly all actives have a fitted effect of over 35% in size
MARV entry inh: qHTS for inhibitors of binding or entry into cells for Marburg Virus. Marburg virus pseudotyped entry inhibition, cell reporter. 1.8% of 300,000 active. Potency, µM (highest dose often 37.8 µM), for inactives: at the top dose activity change, negative = inhibition, hits mostly inhibitors. AID 540276, 2011; calls by dose curve; tested in HEK293 cells; also: potency is read from the fitted curve at half-maximal effect
Lassa entry inh: qHTS for Inhibitors of binding or entry into cells for Lassa Virus; AID 540256, 2011; Lassa virus pseudotype entry inhibition, cell reporter; 1.2% of 300,000 active; Potency, µM (titrated, usually from 37.9 µM), without a hit: top-dose activity change, negative = inhibition, actives largely listed as inhibitors; calls by dose curve; tested in HEK293 cells; also: potency is read from the fitted curve at half-maximal effect; nearly all actives have a fitted effect of over 50% in size
* marks the source's active call; other numbers are inactive results; i = inactive; ? = inconclusive; nt = no result given; [ ] = another dose, or the depositor's remark. Shown are actives, neighbours in structure and some others; about 6.5% of the full set was active somewhere. % is scaled to controls: 0 for no effect and ±100 for the full control effect.

SMILES	VACV Venus inh	FMDV antiviral	HCMV inh	VACV mCherry inh	MARV entry inh	Lassa entry inh
COC(=O)c1ccc(OCC2c3cc(OC)c(OC)cc3CCN2C(=O)c2ccco2)cc1 (stereo not given)	nt	?	91.3	nt	?	4.11µM*
Cc1nn(Cc2ccc(Cl)cc2Cl)c(C)c1NC(=O)C1C2CCC(O2)C1C(=O)O (stereo not given)	-27.1%	?	-63.6*	?	-23.5%[46.1 µM]	5.2%
COC(=O)/C=C/c1sc2nc(C)cc(C)c2c1N=CN(C)C	8.7%	4.7%	-67.5*	-1.4%	?	2.6%
C#CCCCON=C1C[C@@H](O)[C@H](O)[C@H]2[C@@H]3C(=O)N(Cc4ccc5c(c4)OCO5)C(=O)[C@@H]3CC[C@@H]12	nt	nt	nt	nt	-6.7%[14.2 µM]	nt
COC(=O)c1cc(NC(=O)c2sc3ncn(Cc4cccc(F)c4)c(=O)c3c2C)cc(C(=O)OC)c1	0.5%	-5.3%	8.0	-2.6%	nt	?
COc1ccc(-c2nc(-c3ccncc3)no2)cc1	nt	-1.4%	98.8	nt	nt	nt
Cc1sc2ncnc(N(C)Cc3ccco3)c2c1C	-18.2%	22.4µM*	-70.8*	nt	-6.2%	-13.1%
Cc1ccc2nc(N3C(=O)CNC3=S)sc2c1	-27.4%	0.0%	-91.6*	-13.6%	?	?
CCCCN(CCCC)C(=O)c1cc2c(=O)n3ccccc3nc2s1	-4.5%[7.34 µM]	-2.0%	?	-6.9%[7.34 µM]	-10.4%[46.1 µM]	19.3%[46.1 µM]
Cc1nn(C)c(C)c1CN(C)S(=O)(=O)c1ccc2ccccc2c1	?	-0.5%	-81.8*	?	?	?
CC(=O)n1cc(N(C(=O)CCl)c2ccccc2)c2ccccc21	-11.6%	14.1µM*	-97.6*	-19.7%	?	?
CCOCCCn1c(=N)c(C(=O)NCc2cccnc2)cc2c(=O)n3cc(C)ccc3nc21	-8.6%	-14.2%	-66.6*	-0.8%	5.2%[46.1 µM]	-3.3%[46.1 µM]
O=c1c2ccccc2nc(/C=C/c2ccccc2)n1-c1ccc(O)cc1	-16.8%	?	-88.1*	i	?	?
CCOC(=O)N1CCc2c(sc3c2c(=O)n(CCc2ccccc2)c(=O)n3Cc2ccc(F)cc2)C1	-17.9%	?	-4.7	-21.2%	?	-3.9%[46.1 µM]
O=C(Nc1ccc([N+](=O)[O-])cc1Cl)c1cc(Cl)cc(Cl)c1O	?	nt	nt	8.91µM*	nt	nt
CC(=O)Nc1ccccc1OCC(=O)NC(C)c1ccccc1 (stereo not given)	nt	3.3%	76.2	nt	-0.2%	-3.5%
COc1cccc(CNC(=O)c2oc3c(c2C)-c2nn(Cc4cccc(Cl)c4)cc2CC3)c1	-10.1%	-22.8%	-92.0*	-18.1%	nt	27.1%[46.1 µM]
Cc1ccc(C(=O)c2ccccc2C(=O)OCC(=O)NCCc2ccc(Cl)cc2Cl)cc1	-17.2%	?	-24.9	-26.0%	?	-10.7%
Cc1ccc(Cl)cc1N1CCN(C(=O)C2CCN(S(C)(=O)=O)CC2)CC1	-6.8%	?	-63.7*	i	?	-28.5%[46.1 µM]
COc1cccc(-c2cc(C(F)(F)F)n3ncc(C(=O)NCC4CCCO4)c3n2)c1 (stereo not given)	nt	28.2µM*	-26.0	nt	?	?
COc1ccc(NC(=O)CN(C)S(=O)(=O)c2ccc3[nH]c4c(c3c2)CCCC4)cc1Cl	-17.2%	?	-20.6	-26.8%	nt	-21.0%[46.1 µM]
Cc1cccc(C)c1NC(=O)c1nc2ccc([N+](=O)[O-])cc2nc1-c1ccccc1	nt	nt	42.0	nt	nt	nt
COc1ccccc1C(=O)NCCOc1ccc(C(C)(C)C)cc1	nt	-19.4%	-14.9	nt	nt	nt
C=CCn1cc(-c2ccc(Cl)cc2)cc(C#N)c1=O	-12.1%	-26.2%	-37.2	nt	-9.1%	-5.4%
O=C(c1ccccc1)N1CCOC12CCN(c1ncc(C(F)(F)F)cc1Cl)CC2	-22.8%	15.8µM*	-61.1*	nt	-27.2%	?
SMILES	VACV Venus inh	FMDV antiviral	HCMV inh	VACV mCherry inh	MARV entry inh	Lassa entry inh
COCCNC(=O)c1ccc(C(=O)C(=O)c2ccccc2)cc1	-10.9%	0.0%	-2.6	i	22.7%	8.1%
CCc1ccc2nc3c(c(C(=O)O)c2c1)CCC3	nt	-2.9%	4.8	nt	-0.7%	?
O=C(c1ccc(Cl)cc1)C1CCCN(Cc2cnn(-c3ccccc3)c2)C1 (stereo not given)	-18.8%	-26.1%	-1.8	-26.0%	5.62µM*	-25.5%
CSc1ccc(C(=O)N2CCc3c(cnc(C)c3CNC(=O)c3cncs3)C2)cc1	-2.5%	10.9%	nt	-0.4%	nt	nt
CCOc1ccc(C2CC(c3c(O)c4ccccc4oc3=O)=NN2c2ccccc2)cc1OC (stereo not given)	-17.6%	-6.7%	-78.3*	?	-5.6%[46.1 µM]	?
COc1ccc(OC)c(CNS(=O)(=O)c2c(C(=O)N3CCCCCC3)c(C)n(C)c2C)c1	-1.1%	8.9%	8.8	-10.5%	nt	1.9%[46.1 µM]
Cc1c(C(=O)NCc2ccc(F)cc2)oc2ccc(S(=O)(=O)N3CCCCC3)cc12	?	?	-28.4	?	nt	?
CCC(C)n1c(=N)c(C(=O)NCc2ccco2)cc2c(=O)n3cc(C)ccc3nc21 (stereo not given)	-14.7%	-17.9%	-26.3	-8.7%	1.0%[46.1 µM]	?
O=C(CCN1CCN(Cc2ccccc2)CC1)NNC(=O)Nc1cccc(Cl)c1	-28.2%	7.5%	16.4	-15.3%	0.2%[46.1 µM]	-10.3%[46.1 µM]
CCCc1c(-c2ccccc2F)ncn1CCc1ccccc1OC	-16.2%	31.6µM*	-95.3*	-26.1%	nt	nt
Cc1cccc(NC(=S)Nc2ccc(Oc3ccccc3)cc2)n1	-28.5%	-16.3%	-60.7*	-15.3%	?	-17.8%
O=C(CN1CCOCC1)Nc1ccccc1Sc1ccccc1	-9.3%	0.3%	-13.6	i	16.1%[46.1 µM]	16.7%[46.1 µM]
COC(=O)[C@]12C[C@H](CC(=O)NCc3ccccc3)C(=O)N(Cc3ccccc3)C1=C[C@H](C(C)C)O[C@@H]2C1CC1	nt	nt	-17.0	nt	nt	nt
CCOC(=O)Cc1nn(Cc2nc(-c3ccc(C#N)cc3)cs2)c(=O)c2ccccc12	-3.9%	17.8µM*	?	-1.8%	?	?
CN(Cc1ccccn1)C(=O)c1cc(COc2ccc(F)c(F)c2)on1	-17.5%	2.6%	-92.9*	-8.2%	nt	nt
Cc1cccc(-c2noc(-c3ccc(N4CCCC4)c([N+](=O)[O-])c3)n2)c1	-4.9%	?	-74.2*	0.4%	?	-6.2%[46.1 µM]
c1ccc(-c2csc3ncnc(NCc4ccccn4)c23)cc1	nt	15.8µM*	-89.4*	nt	nt	nt
CSc1cc(-c2ccccc2)n(C)c(=O)c1C#N	-26.3%	-28.2%	-66.5*	?	4.4%[46.1 µM]	-8.9%[46.1 µM]
COCCNC(=O)C(=O)Nc1ccc2c(c1)N(S(=O)(=O)c1cccs1)CCC2	?	0.4%	-0.9	-15.4%	?	1.78µM*
